The source of these data is PubChem BioAssay (Tox21).

Inconclusive results are not listed. A call without a number means that no potency is given here. The source made the active and inactive calls. Calls come from the whole dose curve; as a rule, active = well fitted cell-killing curve with a large enough effect in the repeat runs; inconclusive = weak or mixed curves, or effect the other way; inactive = flat fitted curve, though single readings scatter.

The first assay can be described thus: cAMP Responsive Elements (CRE) small molecule antagonists, cell-based qHTS assay: qHTS cell viability counter screen (AID 2060913). Note: nearly all actives have a fitted effect of over 40% in size. As to conditions: CRE-bla HEK293T viability, CellTiter-Glo luminescence, 5 h; series mostly up to 92.4 µM. The essentials: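 Cytotoxicity read in the same wells as the CRE-bla HEK293T antagonist assay: after 3 h compound with 0.25 uM NKH477 final and 2 h beta-lactamase substrate, CellTiter-Glo luminescence measured.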
In the case of `O=C1CCCN1CCO`, the Potency entry was “inactive”.
In the case of `O=C(NC1CCN(CCc2c[nH]c3ccccc23)CC1)c1ccccc1`, the Potency entry is “inactive”.
As for `COc1cc2c(cc1OC)C(=O)C(CC1CCN(Cc3ccccc3)CC1)C2` (stereo not drawn), the Potency entry is “inactive”.
Still for that read-out and setting: for `Cc1cccc(C)c1` the value was “inactive”.
On the same count and under the same terms, the same measure for `O=C1C(=O)c2ccccc2C(O)=C1C1CCC(c2ccc(Cl)cc2)CC1` (stereo not drawn): “inactive”.
Take `Cc1nc2n(c(=O)c1CCN1CCC(c3noc4cc(F)ccc34)CC1)CCC[C@H]2O`: the viability change, negative = cytotoxic was 2.27% [at 18.9 µM] (inactive).
For the compound `Cc1c(NC(=O)c2cccnc2)c(=O)n(-c2ccccc2)n1C`, the Potency entry is “inactive”.
`OCCN1CCN(CCCN2c3ccccc3Sc3ccc(C(F)(F)F)cc32)CC1`: the Potency entry is “inactive”.
On to `C1C[C@@H]2[C@H]3CC[C@H](C3)[C@@H]2C1`, for which the Potency result is “inactive”.
On the same count and under the same terms, for `c1ccc(CSCc2ccccc2)cc1` the value was “inactive”; for `Oc1ccc2ccccc2c1N=Nc1ccccc1`, “inactive”.
As to `COC(=O)c1cccc(C(=O)OC)c1`, the Potency entry is “inactive”.
Regarding `O=C1OC(=O)c2cc([N+](=O)[O-])ccc21`, the Potency result is “inactive”.
On the same count and under the same terms, for `CCCCNS(=O)(=O)c1ccccc1` the value was “inactive”.
As for `CCCCCCCCSCc1cc(C)c(O)c(CSCCCCCCCC)c1`, the Potency result was “inactive”.
On to `CCC(=O)C1CC(C(C)C)CC=C1C` (stereo not drawn), for which the Potency entry was “inactive”.
For the compound `COc1cccc(Br)c1`, the Potency result is “inactive”.
On to `NCCOCCN`, for which the Potency entry is “inactive”.

A further assay can be described thus: cAMP Responsive Elements (CRE) small molecule agonists, cell-based qHTS assay: qHTS cell viability counter screen (AID 2060914). Note: nearly all actives have a fitted effect of over 50% in size. Particulars: CRE-bla HEK293T viability, CellTiter-Glo luminescence, 5 h; series mostly up to 92.4 µM. The essentials:
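Cytotoxicity counter screen multiplexed with the CRE-bla reporter assay in HEK 293T cells: 3 h compound exposure at 37 °C, followed by CellTiter-Glo luminescence measured in the same wells.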
Turning to `CC(C)NC(=O)c1ccccc1N`, the Potency entry was “inactive”.
For the compound `Cc1cc2nc3c(=O)[nH]c(=O)nc-3n(C[C@H](O)[C@H](O)[C@H](O)CO)c2cc1C`, the Potency result was “inactive”.
Consider `Nc1ccc(Cl)cc1Cl`, for which the Potency result is “inactive”.
Consider `CCOC(=O)N1CCC(=C2c3ccc(Cl)cc3CCc3cccnc32)CC1`, for which the Potency result is “inactive”.
The same measure, in the same setting: the same measure for `Cc1ncc(COP(=O)(O)O)c(C=O)c1O`: “inactive”.
Consider `OCc1ccccc1O`, for which the Potency result was “inactive”.
Regarding `CC(C)CCCC(C)NCCC(C)C` (stereo not drawn), the Potency entry is “inactive”.
Consider `Cc1ccccc1S(=O)(=O)O`, for which the Potency result was “inactive”.
As to `Cc1c(N(C)CS(=O)(=O)O)c(=O)n(-c2ccccc2)n1C`, the Potency result is “inactive”.
On to `Nc1ccc2cc(S(=O)(=O)O)cc(O)c2c1N=Nc1ccccc1C(F)(F)F`, for which the Potency result was “inactive”.
Turning to `CC(=O)OC/C=C(C)/C=C/C=C(C)/C=C/C1=C(C)CCCC1(C)C`, the Potency result is “inactive”.
In the case of `CCN(CCO)CCCC(C)Nc1ccnc2cc(Cl)ccc12` (stereo not drawn), the activity change, negative = cytotoxicity was -9.15% [at 8.39 µM] (inactive).
Consider `CCCCCC=O`, for which the Potency result was “inactive”.
On to `CC(C)(C)OC(=O)c1ccc(O)cc1`, for which the Potency entry is “inactive”.
Still for that read-out and setting: for `COc1ccc(-n2nc(C(F)F)cc2-c2ccc(S(C)=O)cc2)cc1` (stereo not drawn) the value was “inactive”; for `CCC(N)(CO)CO`, “inactive”; for `CCn1cc(C(=O)O)c(=O)c2ccc(C)nc21`, “inactive”.
Regarding `CC(CN(CCN(CC(C)OCCO)CC(C)OCCO)CC(C)OCCO)OCCO` (stereo not drawn), the Potency result was “inactive”.
Consider `O=C(CCCN1CCC(O)(c2cccc(C(F)(F)F)c2)CC1)c1ccc(F)cc1`, for which the Potency result was “inactive”.
As to `COc1ccc([C@@H]2Sc3ccccc3N(CCN(C)C)C(=O)[C@@H]2OC(C)=O)cc1`, the Potency entry is “inactive”.
Turning to `COC(=O)NN`, the Potency result is “inactive”.
`CC(=O)O[C@]1(C(C)=O)CC[C@H]2[C@@H]3C[C@H](C)C4=CC(=O)CC[C@]4(C)[C@H]3CC[C@@]21C`: the Potency result is “inactive”.
On to `O=C1CCCN1CCO`, for which the Potency result was “inactive”.
In the case of `O=C(NC1CCN(CCc2c[nH]c3ccccc23)CC1)c1ccccc1`, the Potency result is “inactive”.
As for `COc1cc2c(cc1OC)C(=O)C(CC1CCN(Cc3ccccc3)CC1)C2` (stereo not drawn), the Potency entry was “inactive”.
On the same count and under the same terms, the same measure for `Cc1cccc(C)c1`: “inactive”.
On the same count and under the same terms, for `O=C1C(=O)c2ccccc2C(O)=C1C1CCC(c2ccc(Cl)cc2)CC1` (stereo not drawn) the value was “inactive”.
Consider `Cc1nc2n(c(=O)c1CCN1CCC(c3noc4cc(F)ccc34)CC1)CCC[C@H]2O`, for which the activity change, negative = cytotoxicity was 4.41% [at 18.9 µM] (inactive).
Regarding `Cc1c(NC(=O)c2cccnc2)c(=O)n(-c2ccccc2)n1C`, the Potency result was “inactive”.
As for `OCCN1CCN(CCCN2c3ccccc3Sc3ccc(C(F)(F)F)cc32)CC1`, the Potency entry was “inactive”.
Still for that read-out and setting: the same measure for `C1C[C@@H]2[C@H]3CC[C@H](C3)[C@@H]2C1`: “inactive”; for `c1ccc(CSCc2ccccc2)cc1`: “inactive”.
Take `Oc1ccc2ccccc2c1N=Nc1ccccc1`: the Potency entry was “inactive”.
For the compound `COC(=O)c1cccc(C(=O)OC)c1`, the Potency result was “inactive”.
For `O=C1OC(=O)c2cc([N+](=O)[O-])ccc21`, the Potency result was “inactive”.
Regarding `CCCCNS(=O)(=O)c1ccccc1`, the Potency result was “inactive”.
Turning to `CCCCCCCCSCc1cc(C)c(O)c(CSCCCCCCCC)c1`, the Potency result was “inactive”.
On to `CCC(=O)C1CC(C(C)C)CC=C1C` (stereo not drawn), for which the Potency entry was “inactive”.
As to `COc1cccc(Br)c1`, the Potency entry was “inactive”.
With `NCCOCCN`, the Potency result was “inactive”.
